The source of these data is ChEMBL document CHEMBL3433997, “St. Jude Leishmania screening dataset” (2016).

Common to all, as to type: functional
Assay [1] addresses Solute carrier family 2, facilitated glucose transporter member 1 (Homo sapiens) (UniProt P11166). Nature of the assay: ST_JUDE_LEISH: Cytotoxicity at 2uM final concentration against transgenic Leishmania Mexicana promastigotes LmGLUT1 that are glucose transport deficient and complemented with the human glucose transporter GLUT1. Activity is measured by DNA content using SYBR green in vitro.

Assay [2] has as its target Hexose transporter 1 (Plasmodium falciparum) (UniProt O97467). Nature of the assay: ST_JUDE_LEISH: Cytotoxicity at 2uM final concentration against transgenic Leishmania Mexicana promastigotes LmPfHT that are glucose transport deficient and complemented with the Plasmodium falciparum hexose transporter. Activity is measured by DNA content using SYBR green in vitro.
Assay [3] has as its target Glucose transporter (Leishmania mexicana) (UniProt O61059). Put plainly: ST_JUDE_LEISH: Cytotoxicity at 2uM final concentration against transgenic Leishmania Mexicana promastigotes LmGT2 that are glucose transport deficient and complemented with the L. Mexicana glucose transporter 2. Activity is measured by DNA content using SYBR green in vitro.

Solute carrier family 2, facilitated glucose transporter member 1 (Homo sapiens), sequence (P11166 whole entry): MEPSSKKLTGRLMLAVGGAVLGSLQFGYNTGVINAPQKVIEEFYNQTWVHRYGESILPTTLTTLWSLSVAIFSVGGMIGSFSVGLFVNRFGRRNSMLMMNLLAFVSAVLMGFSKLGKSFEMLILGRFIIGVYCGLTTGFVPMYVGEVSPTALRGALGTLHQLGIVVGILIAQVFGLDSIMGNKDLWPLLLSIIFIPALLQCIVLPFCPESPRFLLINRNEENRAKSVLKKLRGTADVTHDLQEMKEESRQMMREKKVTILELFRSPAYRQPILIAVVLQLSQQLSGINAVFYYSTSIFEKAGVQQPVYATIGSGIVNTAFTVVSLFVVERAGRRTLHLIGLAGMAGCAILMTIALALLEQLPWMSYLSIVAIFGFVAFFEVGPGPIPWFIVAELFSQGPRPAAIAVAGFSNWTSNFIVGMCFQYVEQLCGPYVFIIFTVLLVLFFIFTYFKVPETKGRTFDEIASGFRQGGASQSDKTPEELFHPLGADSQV

Regarding `CC1CCCC(NC(=O)CCOc2ccccc2)C1` (stereo not drawn), the inhibition in assay [1] is 7.23%; in assay [2], 6.34%; in assay [3] it was 6.88%.
Consider `CNC(=O)C1Cc2c([nH]c3cc(Br)ccc23)C2(CCN(CCc3ccccc3)CC2)N1` (stereo not drawn), for which the inhibition in assay [1] came out at 2.01%; in assay [2] it was 0.63%; in assay [3], 1.83%.
The matching figures for `Clc1ccccc1CNc1noc(-c2sccc2Br)n1`: 0.33%, 2.84% and 1.17%.
The matching figures for `CCc1ccc(C2CCN(CCCCNC(=O)c3ccc(NC(=O)c4ccc(Cl)cc4)cc3)CC2)c(OCC(=O)OC)c1`: -0.04%, 1.79% and 1.25%.
The matching figures for `CC(C)(C)OC(=O)c1c(NC(=O)/C=C/c2ccc(O)c(O)c2)sc2c1CCCC2`: -1.88%, -1.04% and -0.95%.
`COc1ccc2nccc([C@@H](O)CN3CCC(NCc4ccc5cccc(O)c5n4)CC3)c2c1`: the inhibition in assay [1] was found to be 7.73%; in assay [2] it was 7.94%; in assay [3], 3.46%.
The matching figures for `CC(C)NCc1ccc(-c2cccc(-c3nc4ccccc4[nH]3)c2)cc1`: 13.3%, 11.8% and 10.3%.
The matching figures for `CCCC(C)Nc1nc(C)cc(N[C@@H](CC(C)C)C(=O)NCCc2ccccc2)n1` (stereo partly drawn): 7.28%, 6.41% and 8.06%.
On to `CCOc1cc(C(=O)NC2CCN(Cc3ccccc3)CC2)ccc1-c1nc2cc(Cl)c(F)cc2[nH]1`, for which the inhibition is 3.61% in assay [1], 2.49% in assay [2] and 3.19% in assay [3].
Regarding `CC(C)CNC(=O)c1cncc(-c2ccc(CN(C)C3CCN(C)CC3)cc2)c1`, the inhibition in assay [1] was 4.89%; in assay [2], 5.48%; in assay [3], 1.87%.
The matching figures for `CN(C)C(=O)CCCn1c(CNCCCNc2cc(=O)c3ccccc3[nH]2)cc2c(Cl)cc(Cl)cc21`: 0.57%, 2.54% and 2%.
The matching figures for `CC(=O)N/N=C/[C@H](CCc1ccccc1)NC(=O)[C@H](CC(C)C)NC(=O)c1ccc(OCCN2CCOCC2)cc1`: 2.92%, 6.88% and 3.05%.
As to `Cc1cccn2c(=O)c3cc(C(=O)NC(C)c4ccccc4)c(=N)n(CCN4CCOCC4)c3nc12` (stereo not drawn), the results for the inhibition in assay [1], in assay [2] and in assay [3] were 3.65%, 1.65% and -1.52%, respectively.
As to `Cc1ccc(Cn2c(N3CCC(C(=O)NCc4ccccn4)CC3)nc3ccccc32)cc1`, the values for the inhibition in assay [1], in assay [2] and in assay [3] were 4.09%, 4.68% and 7.97%, respectively.
For `CCCN1CCC2(CC1)NC(C(=O)NCCC(C)C)Cc1c2[nH]c2cc(Cl)ccc12` (stereo not drawn), the inhibition stood at 6.25% in assay [1], 6.94% in assay [2] and 2.82% in assay [3].
Regarding `CCCC(=O)c1cnc2cc(O)ccc2c1Nc1ccccc1C`, the inhibition in assay [1] amounted to 6.19%; in assay [2], 6.97%; in assay [3], 0.57%.
With `COc1cc(Cc2cnc(N)nc2N)ccc1OCc1ccc(NC(C)=O)cc1`, the inhibition in assay [1] came to 1.71%; in assay [2] it was 4.96%; in assay [3], 3.61%.
The matching figures for `Cc1cnc(Nc2cccc(CCN3CCOCC3)c2)nc1NC(C)C`: 9.35%, 9.73% and 2.69%.
`CCCC(=O)Nc1ccc(Nc2nc(C)cc(N3CCCC3)n2)cc1`: the inhibition is 1.82% in assay [1], 4.49% in assay [2] and -0.91% in assay [3].
The matching figures for `O=C(NCCCCCN1CCC(c2c[nH]c3ccccc23)CC1)Nc1cccc(I)c1`: 14.6%, 12.6% and 5.88%.
The matching figures for `N#Cc1ccc(CN2CCC(Oc3ccc(NC(=O)c4cccs4)cc3)C2)cc1` (stereo not drawn): 2.68%, -0.99% and 0.05%.
Take `C[C@H](NC(=O)c1c(OC2CN(C(c3ccccc3)c3ccccc3)C2)c(-c2ccccc2)nc2ccccc12)C1CCCCC1`: the values for the inhibition in assay [1], in assay [2] and in assay [3] were 2.01%, 0.08% and 0.33%, respectively.
For the molecule `Cc1nnc2c(NC(=O)NC3CCCC3)cc3ccc(-c4cccc(CN5CCN(C)CC5)c4)cc3n12`, the inhibition was 6.21% in assay [1], 6.49% in assay [2] and 5.53% in assay [3].
On to `CN1CCC(NCc2ccc(-c3ccc(S(=O)(=O)NCc4ccccc4)cc3)cc2)CC1`, for which the figures for the inhibition in assay [1], in assay [2] and in assay [3] were 0.4%, -1.45% and -3.56%, respectively.
The matching figures for `CN1CCN(CCCN(C(=O)Nc2cc(C(F)(F)F)cc(C(F)(F)F)c2)c2ccccc2Cc2ccccc2)CC1`: 0.6%, 0.83% and -8.69%.
As for `CCCCN1CCCN(Cc2cccc(NC(=O)c3ccc(-c4ccccc4)cc3)c2)CC1`, the inhibition in assay [1] is 1.16%; in assay [2], -2.15%; in assay [3], -1.31%.
The matching figures for `CCCCCN1CCCC1CNS(=O)(=O)c1ccc(C(=O)Nc2cccc(C(F)(F)F)c2)cc1` (stereo not drawn): 0.76%, 0.61% and 0.19%.
With `O=C(Nc1ccc(Cn2nc(Cl)c(N3CCNCC3)cc2=O)cc1)Nc1ccc(-c2ccccc2)cc1`, the figures for the inhibition in assay [1], in assay [2] and in assay [3] were 14%, 9.91% and 11.4%, respectively.
With `CCCCCN1CCCCC(NS(=O)(=O)c2ccc(C(=O)Nc3cccc(C(F)(F)F)c3)cc2)C1` (stereo not drawn), the inhibition in assay [1] was determined as 6.68%; in assay [2] it was 5.05%; in assay [3], 3.25%.
Turning to `CCN(c1ccc(O)c(CN2CCCCC2)c1)c1ccc([N+](=O)[O-])cn1`, the inhibition in assay [1] came out at 2.79%; in assay [2] it was 1.08%; in assay [3], 0.72%.
`Cc1ncc([N+](=O)[O-])n1CCOC(=O)NC(Nc1ccc(Br)cc1)C(Cl)(Cl)Cl` (stereo not drawn): the values for the inhibition in assay [1], in assay [2] and in assay [3] were 2.8%, 0.15% and -1.63%, respectively.
For `[O-][s+]1nc(NCCCN(Cc2cccs2)c2ccccn2)c(NCc2ccccc2)n1` (stereo not drawn), the inhibition in assay [1] is -1.34%; in assay [2], 0.68%; in assay [3], -1.82%.
The matching figures for `CCN(CC)CCN(Cc1ccc(-c2ccc(C(F)(F)F)cc2)cc1)C(=O)Cn1c(CCc2cc(F)c(F)c(F)c2)nc(=O)c2ccccc21`: 9.62%, 9.17% and 8.54%.
Turning to `Cc1ccc(-c2noc(=O)n2CC(=O)Nc2ccccc2-c2ccccc2)cc1`, the inhibition is 0.59% in assay [1], 0.52% in assay [2] and -0.17% in assay [3].
`Clc1ccc(CNc2ccnc(NCc3cccnc3N3CCCC3)n2)c(Cl)c1`: the inhibition in assay [1] is 12.9%; in assay [2], 7.88%; in assay [3] it was 3.44%.
Take `CCc1cc(NC2CCN(C)CC2)nc(Nc2cccc(OC)c2)n1`: the inhibition in assay [1] came out at 15%; in assay [2] it was 10%; in assay [3], 6.53%.
